# Results filed as inconclusive are left out. The source made the active and inactive calls. The call rests on the fitted dose curve; in most records, active means well fitted inhibition curve with a large enough effect in the repeat runs; inconclusive means weak or mixed curves; inactive means no such curve, though single readings can be large or run the other way.
# Biological target: Cytochrome P450 2C9 (Homo sapiens) (UniProt P11712)
# Experiment: Cytochrome P450 family 2 subfamily C member 9 (CYP2C9) small molecule antagonists: luciferase biochemical (cell-free) qHTS assay (AID 1645842); further: nearly all actives have a fitted effect of over 55% in size
# Settings: P450-Glo CYP2C9 enzyme assay, luciferin luminescence; series mostly up to 57.4 µM
# Experimental: National Center for Advancing Translational Sciences [NCATS] Assay Overview: Cytochrome P450 (CYP) enzymes are membrane-bound hemeproteins that play a key role in metabolism of drugs and xenobiotics. Assaying the effect of chemicals on CYP isozymes is useful to minimize the adverse drug reactions and toxicities in drug development process. Chemical compounds were tested for their effect on CYP enzyme activities by using P450-Glo (TM) screening systems (Promega Corporation, Madison, WI). These systems provide a luminescent method containing proluciferin substrates and are converted to luciferin products by CYP isozymes. The luciferin products formed are detected with a luciferin detection reagent, and the amount of light produced is proportional to CYP activity. P450-Glo (TM) CYP2C9 screening system (Catalog. No. V9790) was used to detect the compounds that interfere in CYP2C9 activity.
# Assay Protocol Summary: Two ul of enzyme-substrate mix supplemented with 0.4% Bovine Serum Albumin was dispensed into medium binding white/solid 1536-well plates (Greiner Bio-One North America Inc., Monroe, NC) using a Flying Reagent Dispenser (FRD, Aurora Discovery, San Diego, CA). […] The assay plates were incubated at room temperature for 10 min. Then 2 ul of NADPH regeneration solution was added to each well of the assay plates using an FRD and incubated at 37C for 1 h. The reaction was stopped by adding 4 ul of detection reagent using an FRD and after 20 min incubation at room temperature, the luminescence signal was measured using a ViewLux plate reader (Perkin Elmer, Shelton, CT). Data were expressed as relative luminescence units.
# Potency means the concentration at half of the fitted maximal effect.
# Sequence of Cytochrome P450 2C9 (Homo sapiens) (P11712 whole entry, looked up): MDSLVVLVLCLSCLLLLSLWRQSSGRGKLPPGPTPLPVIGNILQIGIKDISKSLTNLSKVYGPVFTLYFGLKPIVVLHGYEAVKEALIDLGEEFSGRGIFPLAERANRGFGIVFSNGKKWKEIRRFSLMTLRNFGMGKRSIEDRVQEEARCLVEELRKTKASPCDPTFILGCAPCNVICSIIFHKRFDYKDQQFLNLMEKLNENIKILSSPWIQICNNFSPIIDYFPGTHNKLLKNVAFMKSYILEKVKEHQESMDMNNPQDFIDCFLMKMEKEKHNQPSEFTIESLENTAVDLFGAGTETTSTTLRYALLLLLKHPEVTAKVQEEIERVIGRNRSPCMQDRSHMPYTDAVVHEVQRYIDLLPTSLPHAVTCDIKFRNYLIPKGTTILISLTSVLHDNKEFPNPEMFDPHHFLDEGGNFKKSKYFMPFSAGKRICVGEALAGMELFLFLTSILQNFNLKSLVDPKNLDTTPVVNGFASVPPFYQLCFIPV
row,SMILES,Potency
1,CC1=CC(O)=NS(=O)(=O)O1,inactive
2,COC(=O)c1ccc(C2C=C(c3ccc(Cl)cc3)Nc3nc4ccccc4n32)cc1 (stereo not given),2.68 µM (active)
3,CCN1CCN(CCCNC(=O)c2cc3c(s2)-c2c(C)cccc2OC3)CC1,inactive
4,CNS(=O)(=O)c1ccc(Cc2c(-c3cccc(-c4ccccc4)c3)[nH]n(-c3nc(C(=O)O)cs3)c2=O)cc1,21.3 µM (active)
5,C=C1CC[C@H](O)C/C1=C\C=C1/CCCC2(C)C1CCC2C(C)CCCC(C)C (stereo not given in full),23.9 µM (active)
6,Cc1nnc(N2CCC(C(=O)NCCc3ccccc3Cl)CC2)c2nn(-c3ccccc3)c(C)c12,1.9 µM (active)
7,OCC=Cc1ccccc1,19 µM (active)
8,O=C(CSc1nc2ccccc2n1Cc1cccc(F)c1)N1CCN(c2ccc(F)cc2)CC1,3.38 µM (active)
9,O=C(NCc1ccco1)c1ccc2c(c1)N(Cc1cccc(Cl)c1)C(=O)c1ccccc1S2=O (stereo not given),1.34 µM (active)
10,C=CCNCCCCCC[N+](C)(C)C,inactive
11,CCOC(=O)c1c(NC(=O)c2ccc(S(=O)(=O)N(C)C3CCCCC3)cc2)sc2c1CCN(C(C)C)C2,5.35 µM (active)
12,CCOc1ccccc1NC(=O)Cn1c(=O)n(CCC(=O)NCc2ccc3c(c2)OCO3)c(=O)c2ccccc21,0.601 µM (active)
13,Nc1nc(NC2CC2)c2ncn([C@H]3C=C[C@@H](CO)C3)c2n1,inactive
14,CCOC(=O)N1CCc2c(sc3c2c(=O)n(Cc2ccccc2)c(=O)n3CC(=O)Nc2ccc(F)cc2)C1,2.39 µM (active)
15,O=C(CSc1nc2ccsc2c(=O)n1Cc1ccccc1F)NCc1ccccc1Cl,1.51 µM (active)
16,CC(C)[C@H](N)C(=O)O,inactive
17,COc1ccc(-c2nc(SCC(=O)Nc3ccc4c(c3)OCO4)c(-c3ccc(OC)cc3)[nH]2)cc1,0.849 µM (active)
18,CCC(C)Nc1cc(C(=O)NC2CC3CCC(C2)N3c2ccc(C(=O)C3CC3)cn2)c(C)cc1C(N)=O (stereo not given),8.49 µM (active)
19,Cc1cc(C)c(Cn2c3ccccc3c3cnn(CC(=O)NCc4ccccn4)c(=O)c32)c(C)c1,10.7 µM (active)
20,Cc1ccc(C2=CC(c3ccccc3F)n3c(nc4ccccc43)N2)cc1C (stereo not given),6.01 µM (active)

row,SMILES,Potency
1,O=c1cc2nc(-c3cccs3)nc(SCCOc3ccc(Cl)cc3)n2[nH]1,19 µM (active)
2,Cn1c(=O)c2c(nc(OC3CCN(C(=O)C4CC4)CC3)n2CCC(C)(C)C)n(C)c1=O,12 µM (active)
3,N#Cc1ccccc1Cn1nnc2c(=O)[nH]c(C3CCCN(S(=O)(=O)c4ccc(F)cc4)C3)nc21 (stereo not given),1.69 µM (active)
4,COc1cccc(NC(=O)Cn2c(=O)n(CC(=O)NCc3ccc(C)cc3)c(=O)c3sccc32)c1,6.01 µM (active)
5,COc1cccc(C(=O)NC(c2ccc(Cl)cc2)c2cc(Cl)c3cccnc3c2O)c1 (stereo not given),23.9 µM (active)
6,COc1cccc(Cn2c(SCC(=O)N3CCN(c4ccc(F)cc4)CC3)nc3ccccc32)c1,2.13 µM (active)
7,CC1(C#N)CCN(c2c(C(=O)N3CCC(C(=O)C4CC4)CC3)cnc3cc(F)c(F)cc23)CC1,9.52 µM (active)
8,COc1cccc(-c2oc3ccc(C)cc3c(=O)c2O)c1,7.56 µM (active)
9,COC(=O)Cc1cccc(NC(=O)C2=C(C)NC(Nc3nc4ccccc4o3)=NC2c2ccccc2Cl)c1 (stereo not given),9.52 µM (active)
10,COc1cc(C(=O)NC(c2ccc(Cl)cc2)c2cc(Cl)c3cccnc3c2O)cc(OC)c1OC (stereo not given),10.7 µM (active)
11,CCc1ccc(-n2c(SCc3ccccc3Cl)nc3[nH]ncc3c2=O)cc1,23.9 µM (active)
12,COc1ccccc1CNC(=O)C1CCCN(c2nc3ccccc3n3cccc23)C1 (stereo not given),0.0674 µM (active)
13,O=C(CC1N=C2c3ccccc3N=C(SCc3ccc(Cl)cc3)N2C1=O)NCCc1ccccc1 (stereo not given),1.9 µM (active)
14,Cc1ccc(CSc2nc3ccncc3n2Cc2nc(-c3ccccc3C)oc2C)cc1,7.56 µM (active)
15,CCOc1ccc(CNC(=O)Cn2c(=O)c3cccn3c3ccc(F)cc32)cc1,inactive
16,CCc1ccc(S(=O)(=O)NCc2ccc3c(c2)CCN3C(=O)c2ccc(C)cc2)cc1,0.674 µM (active)
17,CC1=C(C(=O)Nc2nnc(C)s2)C(c2ccccc2Cl)N=C(Nc2nc3ccccc3o2)N1 (stereo not given),9.52 µM (active)
18,C=C(C)[C@H]1CC=C(C)CC1,inactive
19,COc1ccc(Cl)cc1NC(=O)CN1C(=O)CSc2ccc(S(=O)(=O)N3CCCC3)cc21,0.756 µM (active)
20,COc1ccc(CNC(=O)Nc2ccc3c(c2)N(C)C(=O)c2ccccc2S3)cc1OC,inactive
